Assay results: PubChem BioAssay (Tox21)
Results filed as inconclusive are left out. Activity calls are given as the source filed them. Unless noted, the call rests on the fitted dose curve; in most records, active means well fitted curve in the direction sought with a large enough effect in the repeat runs; inconclusive means weak or mixed curves; inactive means no such curve, though single readings can be large; an effect the other way counts as inactive or inconclusive.

Experiments:
[1] = target: Aryl hydrocarbon receptor (Homo sapiens) (UniProt P35869); experiment: qHTS assay to identify small molecule that activate the aryl hydrocarbon receptor (AhR) signaling pathway (AID 743085); further: nearly all actives have a fitted effect of over 15% in size; further: potency means the concentration at half of the fitted maximal effect;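 on activation: HG2L7.5c1 human HepG2 liver cells with stably integrated DRE-driven firefly reporter; series mostly up to about 70 µM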
Aryl hydrocarbon receptor (Homo sapiens), sequence (P35869 whole entry, looked up): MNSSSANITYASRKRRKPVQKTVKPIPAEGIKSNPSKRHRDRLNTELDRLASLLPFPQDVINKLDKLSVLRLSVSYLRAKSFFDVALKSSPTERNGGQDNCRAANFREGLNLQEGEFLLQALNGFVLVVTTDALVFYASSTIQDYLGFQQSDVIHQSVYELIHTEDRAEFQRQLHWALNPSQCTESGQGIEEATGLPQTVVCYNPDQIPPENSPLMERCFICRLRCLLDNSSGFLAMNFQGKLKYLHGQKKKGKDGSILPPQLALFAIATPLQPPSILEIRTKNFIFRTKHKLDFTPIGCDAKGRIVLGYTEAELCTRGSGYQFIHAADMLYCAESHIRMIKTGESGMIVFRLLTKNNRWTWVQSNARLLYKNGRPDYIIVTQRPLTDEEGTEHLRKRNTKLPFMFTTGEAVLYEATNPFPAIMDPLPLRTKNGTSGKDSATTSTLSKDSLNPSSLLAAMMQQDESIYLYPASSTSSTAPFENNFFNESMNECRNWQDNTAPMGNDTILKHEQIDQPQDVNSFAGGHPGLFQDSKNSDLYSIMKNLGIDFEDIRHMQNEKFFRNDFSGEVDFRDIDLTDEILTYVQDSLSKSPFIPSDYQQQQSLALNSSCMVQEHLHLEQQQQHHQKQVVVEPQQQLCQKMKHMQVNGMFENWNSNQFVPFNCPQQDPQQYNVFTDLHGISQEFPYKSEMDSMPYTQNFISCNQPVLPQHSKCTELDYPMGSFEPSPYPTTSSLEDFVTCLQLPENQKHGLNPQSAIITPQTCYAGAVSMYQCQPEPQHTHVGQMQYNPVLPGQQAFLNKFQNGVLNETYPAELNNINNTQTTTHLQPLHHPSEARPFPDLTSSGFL
Method in brief: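 HepG2 cells (HG2L7.5c1) stably carrying a firefly luciferase reporter driven by 20 dioxin responsive elements were exposed to compound for 24 h at 37C after a 5 h settling period; luminescence rise (ONE-Glo) indicated activation.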

[2] = target: Peroxisome proliferator-activated receptor gamma (Homo sapiens) (UniProt P37231); experiment: qHTS assay to identify small molecule agonists of the peroxisome proliferator-activated receptor gamma (PPARg) signaling pathway (AID 743094; active means well fitted activation curve with a large enough effect in the signal ratio in the repeat runs, not every such curve was filed as active; the % refers to the signal ratio)
Peroxisome proliferator-activated receptor gamma (Homo sapiens), sequence (P37231 whole entry, looked up): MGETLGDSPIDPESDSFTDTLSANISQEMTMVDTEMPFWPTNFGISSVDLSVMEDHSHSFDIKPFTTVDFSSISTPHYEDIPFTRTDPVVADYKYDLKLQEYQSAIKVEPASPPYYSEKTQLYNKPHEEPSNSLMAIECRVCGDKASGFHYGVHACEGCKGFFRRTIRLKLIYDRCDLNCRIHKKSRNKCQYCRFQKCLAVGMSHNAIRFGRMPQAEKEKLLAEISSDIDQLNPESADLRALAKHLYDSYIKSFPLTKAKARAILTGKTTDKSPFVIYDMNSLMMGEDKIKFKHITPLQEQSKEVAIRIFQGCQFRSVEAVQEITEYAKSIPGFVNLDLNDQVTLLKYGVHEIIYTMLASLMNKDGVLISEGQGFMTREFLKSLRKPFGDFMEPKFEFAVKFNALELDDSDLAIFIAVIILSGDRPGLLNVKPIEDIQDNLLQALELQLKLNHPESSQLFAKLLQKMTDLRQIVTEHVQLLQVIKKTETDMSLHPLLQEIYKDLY
Method in brief: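 HEK293H PPARg-bla cells, 5 h settle at 37C/5% CO2; compound (DMSO) 17 h, 37C; B/G FRET substrate 1 h RT; fluorescence intensity read-out. qHTS format.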

[3] = qHTS assay to identify small molecule antagonists of the peroxisome proliferator-activated receptor gamma (PPARg) signaling pathway - cell viability counter screen (AID 743194); details: Potency: co-treated with 50 nM rosiglitazone; further: nearly all actives have a fitted effect of over 55% in size
Method in brief: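 Viability was measured as CellTiter-Glo luminescence in GeneBLAzer PPARg UAS-bla HEK293H cells. These cells had been exposed 17 h at 37 C to compounds together with rosiglitazone at 50 nM final, with the beta-lactamase readout taken in the same wells.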

[4] = qHTS assay for small molecule agonists of the antioxidant response element (ARE) signaling pathway (AID 743202; active means well fitted activation curve with a large enough effect in the signal ratio in the repeat runs, not every such curve was filed as active; the % refers to the signal ratio)
Method in brief: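 After 16 hours of compound treatment at 37 C, HepG2 cells with a stably integrated ARE-driven beta-lactamase reporter were loaded 2 hours at room temperature with LiveBLAzer B/G FRET substrate and fluorescence intensity measured.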

[5] = qHTS assay for small molecule agonists of the antioxidant response element (ARE) signaling pathway - cell viability counter screen (AID 743203; calls by dose curve; further: nearly all actives have a fitted effect of over 55% in size)
Method in brief: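 Luminescence read-out (CellTiter-Glo, 30 min at room temperature) measured cell viability in the same wells as the ARE beta-lactamase reporter. HepG2 ARE-bla cells were treated with compounds for 16 hrs at 37C/5% CO2.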

[6] = qHTS assay for small molecule activators of the heat shock response signaling pathway - cell viability counter screen (AID 743209); further: nearly all actives have a fitted effect of over 50% in size
Method in brief: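 HSE-bla HeLa; 1500 cells/well; overnight 37 C, 5% CO2; compound 5 h 37 C; LiveBLAzer B/G substrate 2.5 h RT; CellTiter-Glo 30 min RT; luminescence.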

[7] = qHTS assay for small molecule activators of the heat shock response signaling pathway (AID 743210; active means well fitted activation curve with a large enough effect in the signal ratio in the repeat runs, with a control signal flat, not every such curve was filed as active; the % refers to the signal ratio; further: series mostly up to about 63 µM)
Method in brief: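 Compound exposure lasted 5 h at 37 C in HeLa cells carrying a heat-shock-element-driven beta-lactamase reporter. Read-out: fluorescence intensity after 2.5 h room-temperature loading with LiveBLAzer B/G FRET substrate.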

[8] = qHTS assay to identify small molecule agonists of the peroxisome proliferator-activated receptor delta (PPARd) signaling pathway - cell viability counter screen (AID 743211); further: nearly all actives have a fitted effect of over 55% in size
Method in brief: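 PPARd-bla HEK293H cells (UAS-beta-lactamase reporter) were treated with compounds for 17 h at 37 C. Viability was then read in the same wells by CellTiter-Glo luminescence after 30 min at room temperature.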

[9] = qHTS assay to identify small molecule antagonists of the peroxisome proliferator-activated receptor delta (PPARd) signaling pathway - cell viability counter screen (AID 743213); further: nearly all actives have a fitted effect of over 50% in size
Method in brief: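 Agonist-stimulated (L165041, 300 nM final) HEK293H PPARd UAS-bla cells are exposed to compounds for 17 h at 37 C, and ATP-based luminescence (CellTiter-Glo) from the same wells reports cytotoxicity.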

[10] = target: Bile acid receptor (Homo sapiens) (UniProt Q96RI1); experiment: qHTS assay to identify small molecule antagonists of the farnesoid-X-receptor (FXR) signaling pathway (AID 743217; active means well fitted inhibition curve with a large enough effect in the signal ratio in the repeat runs, not every such curve was filed as active; the % refers to the signal ratio)
Bile acid receptor (Homo sapiens), sequence (Q96RI1 whole entry, looked up): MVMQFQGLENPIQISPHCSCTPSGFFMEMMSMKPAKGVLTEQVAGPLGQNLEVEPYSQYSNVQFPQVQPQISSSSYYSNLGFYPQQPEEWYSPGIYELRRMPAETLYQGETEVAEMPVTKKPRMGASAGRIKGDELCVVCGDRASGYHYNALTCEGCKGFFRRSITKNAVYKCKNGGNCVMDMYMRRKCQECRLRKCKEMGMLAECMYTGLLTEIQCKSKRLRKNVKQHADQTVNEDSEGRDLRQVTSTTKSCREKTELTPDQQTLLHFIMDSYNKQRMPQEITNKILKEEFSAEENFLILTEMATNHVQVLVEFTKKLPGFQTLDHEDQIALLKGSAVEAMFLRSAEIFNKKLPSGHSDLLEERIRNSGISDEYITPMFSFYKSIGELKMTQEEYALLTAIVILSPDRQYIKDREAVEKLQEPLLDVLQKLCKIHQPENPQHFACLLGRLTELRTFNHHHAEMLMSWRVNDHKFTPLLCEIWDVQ
Method in brief: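 Read-out: beta-lactamase FRET fluorescence (LiveBLAzer B/G substrate, 2 h, room temperature) in GeneBLAzer FXR-UAS-bla HEK 293T cells. Compounds were co-dosed with 50 uM chenodeoxycholic acid (final) and incubated 16 h at 37 °C.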

[11] = qHTS assay to identify small molecule agonists of the farnesoid-X-receptor (FXR) signaling pathway - cell viability counter screen (AID 743218); further: nearly all actives have a fitted effect of over 45% in size
Method in brief: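 Luminescence from CellTiter-Glo, read after 30 min at RT, reports viability of GeneBLAzer FXR-UAS-bla HEK 293T cells treated 16 h with compounds in the wells used for the beta-lactamase reporter.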

[12] = target: Bile acid receptor (Homo sapiens) (UniProt Q96RI1); experiment: qHTS assay to identify small molecule agonists of the farnesoid-X-receptor (FXR) signaling pathway (AID 743220; active means well fitted activation curve with a large enough effect in the signal ratio in the repeat runs, not every such curve was filed as active; the % refers to the signal ratio)
Method in brief: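 FXR-UAS-bla HEK 293T cells carrying a UAS-driven beta-lactamase reporter were plated for 5 h at 37C/5% CO2, then exposed to DMSO-dissolved Tox21 10K compounds for 16 h at 37C. A LiveBLAzer B/G FRET substrate was loaded for 2 h at room temperature before fluorescence reading.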

[13] = qHTS assay to identify small molecule antagonists of the farnesoid-X-receptor (FXR) signaling pathway - cell viability counter screen (AID 743221; active means well fitted cell-killing curve with a large enough effect in the repeat runs, not every such curve was filed as active; further: nearly all actives have a fitted effect of over 50% in size)
Method in brief: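 FXR-UAS-bla HEK 293T cells were treated with test compounds plus chenodeoxycholic acid (50 uM final) for 16 h at 37 C. Cell viability in the same wells was then read as CellTiter-Glo luminescence after 30 min at room temperature.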

[14] = target: Vitamin D3 receptor (Homo sapiens) (UniProt P11473); experiment: qHTS assay to identify small molecule agonists of the vitamin D receptor (VDR) signaling pathway (AID 743222; calls by dose curve)
Vitamin D3 receptor (Homo sapiens), sequence (P11473 whole entry, looked up): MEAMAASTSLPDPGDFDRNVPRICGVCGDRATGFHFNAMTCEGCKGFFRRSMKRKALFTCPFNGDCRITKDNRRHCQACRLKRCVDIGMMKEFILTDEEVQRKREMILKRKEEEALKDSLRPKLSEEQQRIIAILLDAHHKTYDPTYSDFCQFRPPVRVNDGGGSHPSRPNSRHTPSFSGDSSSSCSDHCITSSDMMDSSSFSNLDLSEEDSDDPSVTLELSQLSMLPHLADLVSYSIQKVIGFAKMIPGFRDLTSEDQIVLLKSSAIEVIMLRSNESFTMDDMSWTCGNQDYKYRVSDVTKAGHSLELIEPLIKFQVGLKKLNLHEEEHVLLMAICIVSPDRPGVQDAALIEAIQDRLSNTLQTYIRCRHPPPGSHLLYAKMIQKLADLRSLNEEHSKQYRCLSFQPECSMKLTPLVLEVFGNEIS
Method in brief: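 Beta-lactamase reporter readout (LiveBLAzer B/G FRET, 2 h RT) in VDR-bla cells after 16 h compound treatment at 37C, 5% CO2; cells pre-incubated 4 h before pin transfer of DMSO solutions.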

[15] = target: Vitamin D3 receptor (Homo sapiens) (UniProt P11473); experiment: qHTS assay to identify small molecule antagonists of the vitamin D receptor (VDR) signaling pathway (AID 743223; active means well fitted inhibition curve with a large enough effect in the signal ratio in the repeat runs, not every such curve was filed as active; the % refers to the signal ratio)
Method in brief: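 VDR-bla cells were plated, incubated 4 h at 37C, then given compound and 1alpha,25-dihydroxyvitamin D3 (3 nM final). After 16 h at 37C, LiveBLAzer B/G FRET substrate was added for 2 h at room temperature and fluorescence read.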

[16] = qHTS assay to identify small molecule agonists of the vitamin D receptor (VDR) signaling pathway - cell viability counter screen (AID 743224); further: series mostly up to about 63 µM; nearly all actives have a fitted effect of over 50% in size
Method in brief: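 Cytotoxicity counter screen: VDR-bla cells, 16 h compound exposure at 37C, 5% CO2; CellTiter-Glo luminescence, 30 min RT, same wells as bla read.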

[17] = qHTS assay to identify small molecule that activate the aryl hydrocarbon receptor (AhR) signaling pathway - cell viability counter screen (AID 743086);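 further: HepG2 liver cells carrying the AhR DRE luciferase reporter; series mostly up to about 70 µM; nearly all actives have a fitted effect of over 45% in size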
Method in brief: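 Cytotoxicity counter screen: CellTiter-Fluor signal (30 min, 37 C) in 4000 HepG2 cells/well carrying the DRE-luciferase reporter, following 24 h compound exposure at 37 C.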

[18] = target: Peroxisome proliferator-activated receptor gamma (Homo sapiens) (UniProt P37231); experiment: qHTS assay to identify small molecule antagonists of the peroxisome proliferator-activated receptor gamma (PPARg) signaling pathway (AID 743191; calls by dose curve; further: series mostly up to about 63 µM; nearly all actives have a fitted effect of over 30% in size)
Method in brief: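 Beta-lactamase reporter under UAS control in HEK293H PPARg-bla cells; compound treatment 17 h at 37C. Read-out: fluorescence intensity after 1 h room-temperature incubation with LiveBLAzer B/G FRET substrate.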

[19] = target: Peroxisome proliferator-activated receptor delta (Homo sapiens) (UniProt Q03181); experiment: qHTS assay to identify small molecule agonists of the peroxisome proliferator-activated receptor delta (PPARd) signaling pathway (AID 743212; calls by dose curve)
Peroxisome proliferator-activated receptor delta (Homo sapiens), sequence (Q03181 whole entry, looked up): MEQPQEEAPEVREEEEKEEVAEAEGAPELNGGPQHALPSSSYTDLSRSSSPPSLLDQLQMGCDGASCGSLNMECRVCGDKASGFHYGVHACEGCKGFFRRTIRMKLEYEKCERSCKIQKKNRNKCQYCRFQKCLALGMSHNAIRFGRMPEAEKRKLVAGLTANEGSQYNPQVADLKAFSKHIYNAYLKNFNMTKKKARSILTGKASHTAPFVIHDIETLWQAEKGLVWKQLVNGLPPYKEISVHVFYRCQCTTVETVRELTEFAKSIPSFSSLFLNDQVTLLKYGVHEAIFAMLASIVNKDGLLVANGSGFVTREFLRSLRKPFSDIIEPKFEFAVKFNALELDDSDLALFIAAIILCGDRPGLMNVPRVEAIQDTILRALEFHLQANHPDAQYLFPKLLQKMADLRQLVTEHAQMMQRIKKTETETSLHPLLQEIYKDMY
Method in brief: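 Beta-lactamase reporter readout: a ratiometric FRET signal from the LiveBLAzer substrate after 2 h at room temperature. Compound exposure at 37 °C in PPARδ-bla HEK293H cells driven by an upstream activator sequence.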

[20] = target: Peroxisome proliferator-activated receptor delta (Homo sapiens) (UniProt Q03181); experiment: qHTS assay to identify small molecule antagonists of the peroxisome proliferator-activated receptor delta (PPARd) signaling pathway (AID 743215; active means well fitted inhibition curve with a large enough effect in the signal ratio in the repeat runs, not every such curve was filed as active; the % refers to the signal ratio; further: series mostly up to about 62 µM)
Method in brief: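 HEK293H GeneBLAzer PPARd UAS-bla reporter cells; cpd + L165041 300 nM final, 17 h 37 C; LiveBLAzer B/G FRET substrate 2 h RT; fluorescence intensity read-out. Antagonist mode.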

Measured: Potency

CCCCCCCCBr
inactive: [1] | [2] | [3] | [4] | [5] | [6] | [7] | [8] | [9] | [10] | [11] | [12] | [13] | [14] | [15] | [16]

O=CCCl
inactive: [17] | [2] | [18] | [3] | [4] | [5] | [6] | [7] | [8] | [9] | [11] | [13] | [14] | [15] | [16]

C[C@H](N)C(=O)c1ccccc1
inactive: [1] | [2] | [18] | [5] | [6] | [7] | [8] | [19] | [9] | [20] | [10] | [11] | [12] | [13] | [14] | [15] | [16]

CN=CNc1ccc(C)cc1C
inactive: [1] | [2] | [18] | [5] | [6] | [7] | [8] | [19] | [9] | [11] | [13] | [14] | [15] | [16]

CCOP(=S)(OCC)SCCl
inactive: [1] | [2] | [18] | [4] | [5] | [6] | [7] | [8] | [10] | [11] | [12] | [13] | [14] | [16]

COC(=O)c1ccc(CBr)cc1
inactive: [17] | [2] | [18] | [3] | [4] | [5] | [6] | [7] | [8] | [19] | [20] | [11] | [13] | [14] | [15] | [16]

CCOC(=O)Nc1cccc(OC(=O)Nc2ccccc2)c1
active: [1] 54.5 µM
inactive: [2] | [3] | [4] | [5] | [6] | [7] | [8] | [9] | [20] | [11] | [13] | [15] | [16]

CCC1(c2ccccc2)C(=O)N(COC)C(=O)N(COC)C1=O
inactive: [1] | [2] | [3] | [4] | [5] | [7] | [8] | [19] | [20] | [11] | [14] | [15] | [16]

CN(C)C(=O)Oc1cc(OC(=O)N(C)C)cc(C(O)CNC(C)(C)C)c1 (stereo unspecified)
inactive: [17] | [2] | [18] | [3] | [4] | [5] | [6] | [8] | [9] | [20] | [10] | [11] | [12] | [13] | [14] | [15] | [16]
